The full ranking holds about 68,000 sequences; the median of “fluorescence intensity (a.u.)” is about 9,100, and the highest 2% start at about 16,000. The entries come from a sample that favours the highest values as a whole.

OsWRKY34, sequence (Q0JBA9 entry or part of it): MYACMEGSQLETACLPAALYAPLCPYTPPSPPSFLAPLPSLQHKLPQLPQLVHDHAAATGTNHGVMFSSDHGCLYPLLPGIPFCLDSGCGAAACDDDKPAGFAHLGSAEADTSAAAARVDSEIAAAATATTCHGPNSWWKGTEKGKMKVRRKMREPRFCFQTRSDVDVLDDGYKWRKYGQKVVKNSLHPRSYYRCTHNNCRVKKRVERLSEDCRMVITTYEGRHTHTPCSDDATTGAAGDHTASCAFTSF

The target of this test is OsWRKY34 (Oryza sativa, UniProt Q0JBA9 1-250). The test is described as follows: protein-binding microarray (RPBM); PBS, 2% BSA, 51.3 ng/ul salmon testes DNA, 50 uM zinc acetate, 200 nM TF, 25 C, 1 h; high values mean tight binding. Conditions: protein: recombinant; tags: N-terminal polyhistidine and DsRed monomer fusion (pET32a); label: CyDye5-dUTP incorporated in the synthesized complementary strand; 3' TTTTT single-stranded linker to array surface; dsDNA, one strand shown. In short, it runs like this:
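The binding signal is fluorescence intensity per feature, in arbitrary units, read on an Axon 4000B scanner. Polyhistidine- and DsRed-tagged transcription factors (N-terminal fusions) from E. coli BL21-CodonPlus were purified on Ni–NTA and applied at 200 nM for 1 h at 25 °C to a double-stranded, BSA-blocked custom Agilent array in buffer with 50 µM zinc acetate.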
In the case of “CTGATTCATTATACTAGGAGGGGTGGGAGGGAGGGAGTACCGGAGTCACCTAGTGCAG”, the binding signal was 18800 fluorescence intensity (a.u.). In the case of “TATTGGGTGCTTTTGTCCTCAGGTGTGGTATATAGGTACCCGGAGTCACCTAGTGCAG”, the binding signal was 8060 fluorescence intensity (a.u.). The result for “TCACTTTTCATGTACAAAACATGTTGATATTGTGGTTGGTCGGAGTCACCTAGTGCAG” reads 8200 fluorescence intensity (a.u.); that for “TAGGCTGTATTCTTATCCACTCATGCAGTGCTCTGATAGGCGGAGTCACCTAGTGCAG”, 11000 fluorescence intensity (a.u.); that for “ATCCTCACGTAATATACACCTTCGTACCATAATATAATAACGGAGTCACCTAGTGCAG”, 8250 fluorescence intensity (a.u.). As to “ACAGCTTGCCGCCACCACCACACCACGCCGCTCGCCGCCCCGGAGTCACCTAGTGCAG”, the binding signal is 8950 fluorescence intensity (a.u.). The result for “TTTGACCAACCGAAACTCGACGGCCCACCCACCAACCACCCGGAGTCACCTAGTGCAG” reads 9420 fluorescence intensity (a.u.); that for “TAGCTCATTCATGCCTCCATCGGTTGACTTTTTTTTTCTACGGAGTCACCTAGTGCAG”, 20500 fluorescence intensity (a.u.); that for “TGTCTCAACAACAAGCTCTGTGTGCTGCAGTGTCATTCCACGGAGTCACCTAGTGCAG”, 8160 fluorescence intensity (a.u.). The same measure for “TGCGTGGGTCCCAACTCCGGCCGTCTTCCGCCGTTGGATCCGGAGTCACCTAGTGCAG”: 8940 fluorescence intensity (a.u.).

For “TCCTGTTTAAAGTTTTTTTTTGTGATTTTTAGATAAAAAACGGAGTCACCTAGTGCAG”, the binding signal is 9030 fluorescence intensity (a.u.). The same measure for “AATAGATGACGTTGTTGACTTTTTCTCATATGTTTGACCACGGAGTCACCTAGTGCAG”: 13000 fluorescence intensity (a.u.); for “ATGTATGCACGATGTGAGTGTCCGTGTTTGTAATGTGTTTCGGAGTCACCTAGTGCAG”: 11300 fluorescence intensity (a.u.); for “AGAGACTGGTGATGGACTTTACTCTTTTCTTCTCCAACACCGGAGTCACCTAGTGCAG”: 8330 fluorescence intensity (a.u.). The same measure for “GTCCCATCGTCTCTATTCGGGTCACCTTTGCACAACATGACGGAGTCACCTAGTGCAG”: 10500 fluorescence intensity (a.u.); for “TTGACACCGTTAACTTTTTAGCATATGTTTGACCGTTCATCGGAGTCACCTAGTGCAG”: 9610 fluorescence intensity (a.u.). The same measure for “CGATGGCTGGAGGGGAGGCGGCGGCGCATCGTGGCGGGCGCGGAGTCACCTAGTGCAG”: 8030 fluorescence intensity (a.u.). As for “GTGGGTTTTTTTTTTTGGTTTGTTTCTTCCTCTGGCCATTCGGAGTCACCTAGTGCAG”, the binding signal was 19800 fluorescence intensity (a.u.). Consider “CAGTTGGCCTGTTTGTTTGTTGGTTGTGATTAATCTGTGACGGAGTCACCTAGTGCAG”, for which the binding signal is 18800 fluorescence intensity (a.u.). On to “GCGGCCAGGCCACCTCCAGCTCTTTTCACTCCTGGCTAACCGGAGTCACCTAGTGCAG”, for which the binding signal is 9500 fluorescence intensity (a.u.). The result for “GATACTCCCTCCATCCATAAATATTTGATGCCGTTGACTTCGGAGTCACCTAGTGCAG” reads 12300 fluorescence intensity (a.u.); that for “GCTCCGTCTTCCTGCTCCAGCCGCTCGCCATAGCCCACTGCGGAGTCACCTAGTGCAG”, 11100 fluorescence intensity (a.u.); that for “CTGTATTATGGTGCTTTCACATTTTTTTTCTAGTCTGCCACGGAGTCACCTAGTGCAG”, 8370 fluorescence intensity (a.u.). The result for “CGCAGAACACGTTTCCCAAATCTTGTACTACTACGTACTACGGAGTCACCTAGTGCAG” reads 9170 fluorescence intensity (a.u.). On to “GGGGTATAATTTGTGTCTTAGCTGATAGAATGTGCAGTTGCGGAGTCACCTAGTGCAG”, for which the binding signal was 9980 fluorescence intensity (a.u.).

For “CCGGGTGGAGGGCGGGGAAGCGGCGGCGGAACTCCGGGCTCGGAGTCACCTAGTGCAG”, the binding signal was 8490 fluorescence intensity (a.u.).

As to “CCGTCGATTTGGTTGGTTGGTTGATCGGCGGCGAGGAGGGCGGAGTCACCTAGTGCAG”, the binding signal was 11400 fluorescence intensity (a.u.). The same measure for “TGTTTTCTTCTCATTCTTCTTTTTTCCCTTTCTTTTGCTCCGGAGTCACCTAGTGCAG”: 8390 fluorescence intensity (a.u.). The same measure for “CAACGAAAATACTAACAACATGCACCTGGCCGCGTTGACCCGGAGTCACCTAGTGCAG”: 13900 fluorescence intensity (a.u.). On to “GATTGGTTGAAAATGTTTCTATTCTTAATGAATATCCTATCGGAGTCACCTAGTGCAG”, for which the binding signal was 8080 fluorescence intensity (a.u.). Regarding “GGCCTATATATAACCATTGCTGTTGCCCTAAGAATGAATGCGGAGTCACCTAGTGCAG”, the binding signal is 9380 fluorescence intensity (a.u.). The result for “TTTGGTCAAAGTCAAACTGCTTCTAGTTTGACTAAATTTACGGAGTCACCTAGTGCAG” reads 17800 fluorescence intensity (a.u.).

Turning to “TACACTAACCCTACCATCCCGTACACCACCGAAACCCTAACGGAGTCACCTAGTGCAG”, the binding signal is 8330 fluorescence intensity (a.u.). The same measure for “CTTCCTTTTCTCTTCTTCTTCTTCTTCTTTTGCGTGGGGACGGAGTCACCTAGTGCAG”: 9650 fluorescence intensity (a.u.); for “TTGTGCTGGTTTTGGTTTTGGTTTTGGGTTGCATGTATGTCGGAGTCACCTAGTGCAG”: 9790 fluorescence intensity (a.u.); for “CTCTTGCTCTGCTCTGTTTTTGGCCCATCCTCACCCACAACGGAGTCACCTAGTGCAG”: 10600 fluorescence intensity (a.u.). The same measure for “GGGAAGGGGAGGGGTGGGCGGAAGGGGACGCCGGTGGTGGCGGAGTCACCTAGTGCAG”: 17900 fluorescence intensity (a.u.); for “CTCCATATTTTAATGTATGCCGCCGTTGACTTTTTGTTTACGGAGTCACCTAGTGCAG”: 20200 fluorescence intensity (a.u.).

Consider “GGAGAGGGAGCGGGAGAGGGAGGATTGGAGGATGTGGGGACGGAGTCACCTAGTGCAG”, for which the binding signal is 8940 fluorescence intensity (a.u.). Regarding “GCAATTTGCCTCTTTGTTCCTCATAGTCCAGACACAATTCCGGAGTCACCTAGTGCAG”, the binding signal was 9840 fluorescence intensity (a.u.). With “ATGTAGATGTGGTCATGTGGGTGCTATCTGTGTGGGTGATCGGAGTCACCTAGTGCAG”, the binding signal was 9360 fluorescence intensity (a.u.). The same measure for “GCCGTATTTGTTTTTTTGGGATTTGGGGTTTGGATACTTGCGGAGTCACCTAGTGCAG”: 18700 fluorescence intensity (a.u.); for “ATGTTTGTTTGGTTGACTGCACTTGGTCCGACGGATGAAACGGAGTCACCTAGTGCAG”: 8720 fluorescence intensity (a.u.); for “AAATCTTGGGTTTATGTGGGCGACGATGTCGGTTTGGAAACGGAGTCACCTAGTGCAG”: 8060 fluorescence intensity (a.u.). The same measure for “TGTTGACTTTTTTTATTAACGTTTAGCATTTATCTTATTTCGGAGTCACCTAGTGCAG”: 18000 fluorescence intensity (a.u.); for “ATACTCTTGGTTTATCTTTGATTTTGTATATCTTTTTATTCGGAGTCACCTAGTGCAG”: 9720 fluorescence intensity (a.u.); for “GGGATGTGGCGGGCGGTGGGTCCAGGGAGGAGGAGGAGAACGGAGTCACCTAGTGCAG”: 15000 fluorescence intensity (a.u.).

The values are drawn from article PMC7819943, “Rice protein-binding microarrays: a tool to detect cis-acting elements near promoter regions in rice”.
